Source: PubChem BioAssay (National Center for Advancing Translational Sciences (NCATS))
An excerpt weighted towards active compounds, which were near 7.5% of everything screened.
Luc counter – counter-screen: inhibitors of Kinase-Glo firefly luciferase | Q27757 | Kinase-Glo luciferase, ATP luminescence, 8 min | Potency, µM (top dose mostly 38.3 µM), without a hit: at the top dose activity change, negative = inhibition, usual class: inhibitors | actives 0.28% (n = 200,000) | AID 1379; note: % is set by controls: 0 for no effect and ±100 for the full control effect; nearly all actives have a fitted effect of over 60% in size
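Substrate mix (final 50 mM imidazole pH 7.2, 50 mM KCl, 7 mM MgCl2, 10 uM ATP, 0.01% Tween 20, 0.05% BSA) plus pin-tool compound, then Kinase-Glo detection mix; 8 min ambient, luminescence read.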
SMN2 splice enh – SMN2 splice variant enhancement; HEK293 SMN2-luciferase splicing reporter, luminescence, 30-36 h; Potency, µM (doses to about 46.1 µM), for the others: at the highest dose activity change, positive = activation, actives largely listed as activators; actives 2.8% (n = 210,000); note: % of control where 0% means no effect; nearly all actives have a fitted effect of over 55% in size
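qHTS luciferase splicing reporter: luminescence rises when SMN2 exon 7 is included in transfected HEK293 cells. Compound exposure lasted 30-36 h at 37C, with 4.5 mM final sodium butyrate as control, followed by a ONE-Glo read.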
ELG1 genotox – genotoxicity induction in ELG1-luciferase HEK293T cells; AID 504466; HEK293T ELG1-luciferase reporter, luminescence, 16 h; actives 1.3% (n = 330,000); Potency, µM (titrated, usually from 46 µM), without a hit: at the top dose activity change, positive = activation, most hits filed as activators; note: % of control where 0% means no effect; nearly all actives have a fitted effect of over 60% in size
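Step 1: seed 2,000 HEK293T ELG1-luciferase cells per well. Step 2: add compound or DMSO, incubate 16 hr at 37 °C. Step 3: ONE-Glo, 30 min at room temperature, read luminescence.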
FLuc counter – counter-screen for miR-21 project: firefly luciferase inhibitors or activators | purified FLuc, Km substrates, luminescence inhibition | Potency, µM (doses to about 57.5 µM), without a hit: top-dose activity change, negative = inhibition, hits mostly inhibitors | actives 6.9% (n = 360,000) | AID 588342;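 note: plate controls were vehicle for no effect and reference inhibitor for full effect; nearly all actives have a fitted effect of over 55% in size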
Target sequence (P08659 whole entry, looked up): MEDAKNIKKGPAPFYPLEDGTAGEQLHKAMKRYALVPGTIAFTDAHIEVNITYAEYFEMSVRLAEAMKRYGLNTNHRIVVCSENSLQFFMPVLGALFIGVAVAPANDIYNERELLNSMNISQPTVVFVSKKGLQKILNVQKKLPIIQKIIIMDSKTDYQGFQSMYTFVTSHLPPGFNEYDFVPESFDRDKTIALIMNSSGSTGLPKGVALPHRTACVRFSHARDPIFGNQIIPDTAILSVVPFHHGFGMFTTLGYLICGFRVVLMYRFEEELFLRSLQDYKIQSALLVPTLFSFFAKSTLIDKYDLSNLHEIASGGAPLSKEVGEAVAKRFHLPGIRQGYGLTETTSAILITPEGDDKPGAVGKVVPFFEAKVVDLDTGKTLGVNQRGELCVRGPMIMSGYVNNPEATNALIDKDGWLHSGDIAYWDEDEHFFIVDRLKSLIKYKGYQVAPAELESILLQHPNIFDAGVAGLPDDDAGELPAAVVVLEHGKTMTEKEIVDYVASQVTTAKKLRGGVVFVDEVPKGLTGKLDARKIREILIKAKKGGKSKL
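Purified P. pyralis luciferase, 10 nM final, with Km-level 10 uM D-luciferin and 10 uM ATP in 50 mM Tris acetate pH 7.5, 10 mM Mg acetate, 0.01% Tween-20, 0.05% BSA; 6-point qHTS titration about 60 µM downward; luminescence read.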
Rab9 promoter act – activates the Rab9 promoter; Huh7 Rab9 promoter-luciferase reporter, luminescence, 24 h; Potency, µM (top dose mostly 9.22 µM), for the others: at the top dose activation, negative = inhibition, hits mostly activators; actives 2.8% (n = 320,000); AID 485297; note: % of control where 0% means no effect; nearly all actives have a fitted effect of over 60% in size
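Cell-based reporter: Huh7 stable for Rab9 promoter-driven luciferase, plated in reduced-serum medium with 10% FBS at 1500 cells/well, compound-treated 24 h at 37 °C, luminescence read after 10 min reagent.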
NPC1 promoter act – activators of NPC1 promoter. AID 485313. Huh7 NPC1 promoter luciferase reporter, 24 h. actives 2.4% (n = 320,000). Potency, µM (titrated, usually from 9.22 µM), for the others: at the top dose activation, usual class: activators; note: % of control where 0% means no effect; nearly all actives have a fitted effect of over 60% in size
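Quantitative HTS used a cell-based reporter: Huh7 cells stably bearing the NPC1 promoter upstream of luciferase were treated with compounds for 24 h, and promoter activation was read as luminescence.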
* marks the source's active call; other numbers are inactive results; u = inconclusive; x = no result shown; [ ] = another dose, or the depositor's remark. Calls come from the whole dose curve; as a rule, active = well fitted curve in the direction sought with a large enough effect; inconclusive = small, poorly fitted or top-dose-only effect, or another doubt; inactive = no such curve, though single readings can be large; an effect the other way counts as inactive or inconclusive. Potency is the fitted concentration of half-maximal effect.

SMILES | Luc counter | SMN2 splice enh | ELG1 genotox | FLuc counter | Rab9 promoter act | NPC1 promoter act
Cc1cc2nc(-c3cccc(NC(=O)C(C)C)c3C)oc2cc1C | x | x | x | 0.48µM* | x | x
COc1ccc(/C=N/NC(=O)C2COc3ccccc3O2)cc1OC (stereo not given) | -3% | 5% | 7% | 19µM* | 1% | -2%
Cc1ccc(NC(=O)c2cncc(Br)c2)nc1 | x | x | u | u | u | 3.2µM*
CCS(=O)(=O)N1Cc2ccccc2CC1C(=O)Nc1nccs1 (stereo not given) | 3% | 18µM* | u | u | 5% | 0%
Cc1ccc(NC(=O)CN2C(=O)c3ccccc3Sc3ccc(C(=O)N4CCCC4)cc32)cc1 | x | x | x | 1% | x | x
Cc1cc(S(=O)(=O)NCc2ccccc2)ccc1OCC(=O)NCc1ccncc1 | x | x | u | 15µM* | 3.2µM* | 2.8µM*
Cc1c(C(=O)Nc2nccs2)oc2ccc(F)cc12 | x | x | 14% | u | 1.6µM* | 3.5µM*
O=C(CCC1CCCNC1)c1ccccc1 (stereo not given) | x | x | -3% | 2% | -1% | -7%
Cc1cc(=O)[nH]c(N/N=C/C(C)c2ccccc2)n1 (stereo not given) | x | x | 2% | 7% | 2% | -4%
Cc1ccc(CNC(=O)Cn2ncn3cccc3c2=O)cc1 | x | x | u | 13µM* | 2.5µM* | u
O=C(CN1CCN(S(=O)(=O)c2ccc(Br)cc2)CC1)N/N=C/c1cccnc1 | 2% | -5% | -3% | 4% | -1% | -3%
Cc1cc(C(=O)O)ccc1NCc1ccncc1 | x | x | 1% | 1% | 2% | -4%
Cc1cccc(/C=C\c2nc3ccccc3c(=O)[nH]2)c1 | u | 2.8µM* | 10µM* | 0.85µM* | u | u
C=C(C)CSc1nnc2n(N)c(=O)c3ccccc3n12 | -2% | 18% | u | 17µM* | u | 20%
O=C(O)[C@@H]1[C@@H]2C[C@@H]3[C@@H](OC(=O)[C@@H]31)[C@H]2Br | -1%[7.66 µM] | -10%[9.22 µM] | x | x | x | x
CC(C)N(C(C)C)S(=O)(=O)c1ccc(N2CCc3ccccc3C2)nc1 | x | x | u | 13µM* | 4µM* | u
CN(C(=O)Cn1cccc1C1=NC(c2ccccc2)CO1)c1ccccc1 (stereo not given) | 2% | -25% | -6% | 0% | -9% | 2%
O=S(=O)(Nc1ccc(-c2nc3cccnc3s2)cc1)c1cccs1 | 0% | u | u | -15% | 27% | 28%
c1ccc(-c2nc3ccccc3o2)nc1 | -21% | u | u | u | u | u
CCC(/C=C1\Sc2ccc(OC)cc2N1CC)=C\c1sc2ccc(OC)cc2[n+]1CCCS(=O)(=O)[O-] | 10µM* | x | -8% | u | -9% | -9%
CN(C)C(=O)c1cn(-c2ccccc2)nc1-c1cc2ccccc2oc1=O | 1% | 21% | -4% | -5% | 0% | 0%
COc1ccc(-c2csc(NC(=O)CN3C(=O)C4CCCCC4C3=O)n2)c(OC)c1 (stereo not given) | x | x | 0% | u | -5% | 5%
Cc1ccc(S(=O)(=O)Nc2cccc(-c3cn4cccc(C)c4n3)c2)c(C)c1 | x | -17% | x | u | x | x
COc1cccc(/C=C/C(=O)c2ccc[nH]2)c1 | -13% | u | 3.7µM* | 2.1µM* | 3.2µM* | 3.2µM*
O=C1CCCCc2sc(Br)c([N+](=O)[O-])c2N1 | x | x | -25% | 4% | -52% | -23%
COc1ccc(-c2csc(NC(=O)CSCC(=O)Nc3cc(C)on3)n2)cc1 | x | x | 1% | u | 1% | 8%
c1ccc(-c2nc3ccccc3[nH]2)cc1 | x | x | u | 7.6µM* | 1.6µM* | 3.5µM*
COC(=O)c1ccc(COc2ccccc2/C=C/C(=O)c2ccc(OCC(=O)O)cc2)cc1 | x | x | -5% | 5.4µM* | 3% | 0%
